Laboratory results from the supplement of paper PMC11732987, “Enantioselective OTUD7B fragment discovery through chemoproteomics screening and high-throughput optimisation” (Communications Chemistry, 2025).

Tests used:
Experiment in all cases: log2 ratio of Biotin-Ahx-Ub-VS probe labelling (fragment/DMSO); higher = less target engagement (more negative = stronger competition), active = hit call of the paper (q ≤ 0.05, log2 ratio ≤ -1)
Details in all cases: compound concentration: 200 uM; treatment time: 3 h
[1] = target: USP34 (UniProt Q70CQ2)
USP34, sequence (Q70CQ2 whole entry, the tested form may be a part): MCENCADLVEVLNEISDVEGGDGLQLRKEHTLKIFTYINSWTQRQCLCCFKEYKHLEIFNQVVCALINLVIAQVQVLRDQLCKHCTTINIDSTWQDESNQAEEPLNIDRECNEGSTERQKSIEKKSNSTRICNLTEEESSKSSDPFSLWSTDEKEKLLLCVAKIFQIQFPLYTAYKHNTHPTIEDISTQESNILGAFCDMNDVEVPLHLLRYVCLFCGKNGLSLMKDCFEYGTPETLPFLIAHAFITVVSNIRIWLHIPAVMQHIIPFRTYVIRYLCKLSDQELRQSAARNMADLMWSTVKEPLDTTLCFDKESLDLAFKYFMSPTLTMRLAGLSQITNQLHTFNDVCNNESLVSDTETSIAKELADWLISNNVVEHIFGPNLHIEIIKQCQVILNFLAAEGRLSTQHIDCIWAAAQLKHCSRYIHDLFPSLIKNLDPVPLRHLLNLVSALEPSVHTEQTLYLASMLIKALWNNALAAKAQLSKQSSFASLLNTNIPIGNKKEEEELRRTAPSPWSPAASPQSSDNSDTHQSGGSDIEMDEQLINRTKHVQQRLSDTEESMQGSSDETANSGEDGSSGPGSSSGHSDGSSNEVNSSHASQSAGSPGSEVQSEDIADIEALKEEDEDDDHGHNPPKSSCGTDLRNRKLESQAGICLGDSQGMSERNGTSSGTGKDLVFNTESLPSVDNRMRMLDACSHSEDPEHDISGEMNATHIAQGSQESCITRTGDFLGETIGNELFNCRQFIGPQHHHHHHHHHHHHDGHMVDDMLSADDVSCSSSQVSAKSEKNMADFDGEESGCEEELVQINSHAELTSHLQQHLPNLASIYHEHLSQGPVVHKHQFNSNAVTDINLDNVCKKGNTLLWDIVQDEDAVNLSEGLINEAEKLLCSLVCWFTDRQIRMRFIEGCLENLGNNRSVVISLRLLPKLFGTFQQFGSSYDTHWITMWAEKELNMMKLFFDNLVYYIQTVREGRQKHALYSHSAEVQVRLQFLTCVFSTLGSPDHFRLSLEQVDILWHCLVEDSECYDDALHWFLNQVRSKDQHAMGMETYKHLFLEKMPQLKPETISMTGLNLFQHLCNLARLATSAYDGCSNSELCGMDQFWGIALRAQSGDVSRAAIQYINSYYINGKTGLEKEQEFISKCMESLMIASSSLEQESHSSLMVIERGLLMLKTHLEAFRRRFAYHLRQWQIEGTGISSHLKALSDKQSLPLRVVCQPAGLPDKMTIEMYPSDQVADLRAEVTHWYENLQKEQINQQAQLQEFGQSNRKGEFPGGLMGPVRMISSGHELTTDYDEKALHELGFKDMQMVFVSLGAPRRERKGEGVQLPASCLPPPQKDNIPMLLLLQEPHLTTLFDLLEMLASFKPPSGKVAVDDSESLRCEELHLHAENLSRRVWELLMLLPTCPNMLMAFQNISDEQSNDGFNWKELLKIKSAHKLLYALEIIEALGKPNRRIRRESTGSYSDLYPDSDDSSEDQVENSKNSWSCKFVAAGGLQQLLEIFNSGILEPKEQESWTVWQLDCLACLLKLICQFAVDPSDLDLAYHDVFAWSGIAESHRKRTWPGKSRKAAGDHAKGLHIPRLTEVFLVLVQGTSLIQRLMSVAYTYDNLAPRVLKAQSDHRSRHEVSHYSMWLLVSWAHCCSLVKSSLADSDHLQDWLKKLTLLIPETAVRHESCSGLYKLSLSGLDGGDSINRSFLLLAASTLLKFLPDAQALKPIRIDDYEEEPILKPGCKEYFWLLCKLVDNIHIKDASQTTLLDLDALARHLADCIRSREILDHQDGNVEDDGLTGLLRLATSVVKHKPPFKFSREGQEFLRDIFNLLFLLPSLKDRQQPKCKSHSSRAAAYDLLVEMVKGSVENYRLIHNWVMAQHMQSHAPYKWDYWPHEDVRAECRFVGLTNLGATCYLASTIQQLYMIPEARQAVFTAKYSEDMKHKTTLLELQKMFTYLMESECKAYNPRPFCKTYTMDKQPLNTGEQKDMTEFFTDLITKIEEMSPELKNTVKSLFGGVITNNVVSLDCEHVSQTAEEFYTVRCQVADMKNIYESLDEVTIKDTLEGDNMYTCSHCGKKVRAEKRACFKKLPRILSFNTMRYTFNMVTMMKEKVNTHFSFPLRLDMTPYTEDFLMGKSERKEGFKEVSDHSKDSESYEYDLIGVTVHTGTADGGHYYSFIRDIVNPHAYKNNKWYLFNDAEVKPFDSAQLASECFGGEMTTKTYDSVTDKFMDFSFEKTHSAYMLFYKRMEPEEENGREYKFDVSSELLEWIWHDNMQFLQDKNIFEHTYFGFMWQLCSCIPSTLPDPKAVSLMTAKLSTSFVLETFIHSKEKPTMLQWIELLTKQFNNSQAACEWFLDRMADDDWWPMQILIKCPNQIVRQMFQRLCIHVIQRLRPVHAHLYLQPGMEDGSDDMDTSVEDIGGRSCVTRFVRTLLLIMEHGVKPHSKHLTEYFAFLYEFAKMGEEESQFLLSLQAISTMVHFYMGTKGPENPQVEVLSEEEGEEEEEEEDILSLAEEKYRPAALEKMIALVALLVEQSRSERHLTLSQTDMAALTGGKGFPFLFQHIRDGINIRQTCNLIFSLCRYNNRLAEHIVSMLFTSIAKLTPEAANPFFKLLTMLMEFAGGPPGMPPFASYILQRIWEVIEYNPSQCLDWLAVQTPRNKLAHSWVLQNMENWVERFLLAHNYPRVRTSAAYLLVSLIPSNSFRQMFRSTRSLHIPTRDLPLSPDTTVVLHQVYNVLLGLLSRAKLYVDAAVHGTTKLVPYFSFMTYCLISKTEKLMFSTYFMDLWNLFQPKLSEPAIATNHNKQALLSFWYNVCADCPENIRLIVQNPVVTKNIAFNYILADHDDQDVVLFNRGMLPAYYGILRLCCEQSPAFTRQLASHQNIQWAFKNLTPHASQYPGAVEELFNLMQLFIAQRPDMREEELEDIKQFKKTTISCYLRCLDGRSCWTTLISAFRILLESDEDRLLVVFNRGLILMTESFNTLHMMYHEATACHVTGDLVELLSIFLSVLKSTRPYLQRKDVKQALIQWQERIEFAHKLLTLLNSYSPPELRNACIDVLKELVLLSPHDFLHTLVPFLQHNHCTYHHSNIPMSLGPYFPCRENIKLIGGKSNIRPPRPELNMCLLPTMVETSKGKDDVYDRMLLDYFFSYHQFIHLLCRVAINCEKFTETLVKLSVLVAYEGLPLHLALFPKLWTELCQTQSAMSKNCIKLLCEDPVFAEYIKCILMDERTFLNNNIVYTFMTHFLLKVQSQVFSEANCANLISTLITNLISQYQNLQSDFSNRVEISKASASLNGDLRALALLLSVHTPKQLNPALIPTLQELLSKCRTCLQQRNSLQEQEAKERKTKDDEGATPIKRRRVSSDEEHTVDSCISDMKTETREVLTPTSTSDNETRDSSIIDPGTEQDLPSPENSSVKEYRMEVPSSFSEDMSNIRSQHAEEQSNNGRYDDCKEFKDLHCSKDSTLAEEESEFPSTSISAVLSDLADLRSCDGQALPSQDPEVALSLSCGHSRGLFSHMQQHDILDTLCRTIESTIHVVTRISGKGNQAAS
Summary of the method: (§1)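 Each value is an average log2 ratio of fragment to vehicle, tested by unpaired t-test. The underlying Spectronaut label-free quantities were global-median-normalised, and only proteins with ≥2 unique peptides were included. Triplicate HEK293T lysate samples (495 µg) were exposed to fragment at 200 µM or vehicle for 3 h, then to Biotin-Ahx-Ub-VS at 0.5 µM final for 1 h, before NeutrAvidin enrichment of labelled DUBs, LysC and trypsin digestion, and diaPASEF LC-MS/MS.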

[2] = target: T1, USP36 (UniProt Q9P275)
T1 sequence (whole entry): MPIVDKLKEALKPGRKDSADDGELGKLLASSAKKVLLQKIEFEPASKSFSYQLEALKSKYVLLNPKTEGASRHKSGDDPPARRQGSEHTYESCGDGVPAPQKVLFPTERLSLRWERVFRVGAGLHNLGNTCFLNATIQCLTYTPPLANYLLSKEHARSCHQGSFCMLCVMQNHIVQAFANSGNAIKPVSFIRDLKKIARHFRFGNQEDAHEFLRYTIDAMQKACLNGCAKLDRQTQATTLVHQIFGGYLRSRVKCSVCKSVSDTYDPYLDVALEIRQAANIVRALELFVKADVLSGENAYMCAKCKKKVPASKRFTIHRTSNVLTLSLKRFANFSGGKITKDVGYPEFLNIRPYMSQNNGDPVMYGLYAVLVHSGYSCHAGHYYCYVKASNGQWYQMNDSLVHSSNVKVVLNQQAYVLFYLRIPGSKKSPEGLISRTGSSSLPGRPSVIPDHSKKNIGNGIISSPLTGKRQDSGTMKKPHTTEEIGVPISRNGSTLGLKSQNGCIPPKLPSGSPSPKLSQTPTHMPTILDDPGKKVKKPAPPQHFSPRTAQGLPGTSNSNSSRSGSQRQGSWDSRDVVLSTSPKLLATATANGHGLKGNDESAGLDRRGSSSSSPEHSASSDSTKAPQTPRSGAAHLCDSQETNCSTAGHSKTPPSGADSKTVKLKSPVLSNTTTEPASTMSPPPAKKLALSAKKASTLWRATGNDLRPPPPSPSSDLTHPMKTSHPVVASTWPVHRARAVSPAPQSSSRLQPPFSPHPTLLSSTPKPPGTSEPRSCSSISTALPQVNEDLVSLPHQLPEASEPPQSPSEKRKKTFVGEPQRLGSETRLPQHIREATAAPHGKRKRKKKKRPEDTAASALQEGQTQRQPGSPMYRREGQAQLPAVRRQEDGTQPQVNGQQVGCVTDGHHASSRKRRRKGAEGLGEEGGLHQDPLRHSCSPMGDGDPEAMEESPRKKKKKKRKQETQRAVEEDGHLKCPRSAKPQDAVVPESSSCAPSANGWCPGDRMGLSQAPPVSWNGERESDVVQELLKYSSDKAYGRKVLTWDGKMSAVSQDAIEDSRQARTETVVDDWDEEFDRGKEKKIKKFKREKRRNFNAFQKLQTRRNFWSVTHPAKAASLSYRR
Summary of the method: as §1

[3] = target: T2, USP38 (UniProt Q8NB14)
T2 sequence (whole entry): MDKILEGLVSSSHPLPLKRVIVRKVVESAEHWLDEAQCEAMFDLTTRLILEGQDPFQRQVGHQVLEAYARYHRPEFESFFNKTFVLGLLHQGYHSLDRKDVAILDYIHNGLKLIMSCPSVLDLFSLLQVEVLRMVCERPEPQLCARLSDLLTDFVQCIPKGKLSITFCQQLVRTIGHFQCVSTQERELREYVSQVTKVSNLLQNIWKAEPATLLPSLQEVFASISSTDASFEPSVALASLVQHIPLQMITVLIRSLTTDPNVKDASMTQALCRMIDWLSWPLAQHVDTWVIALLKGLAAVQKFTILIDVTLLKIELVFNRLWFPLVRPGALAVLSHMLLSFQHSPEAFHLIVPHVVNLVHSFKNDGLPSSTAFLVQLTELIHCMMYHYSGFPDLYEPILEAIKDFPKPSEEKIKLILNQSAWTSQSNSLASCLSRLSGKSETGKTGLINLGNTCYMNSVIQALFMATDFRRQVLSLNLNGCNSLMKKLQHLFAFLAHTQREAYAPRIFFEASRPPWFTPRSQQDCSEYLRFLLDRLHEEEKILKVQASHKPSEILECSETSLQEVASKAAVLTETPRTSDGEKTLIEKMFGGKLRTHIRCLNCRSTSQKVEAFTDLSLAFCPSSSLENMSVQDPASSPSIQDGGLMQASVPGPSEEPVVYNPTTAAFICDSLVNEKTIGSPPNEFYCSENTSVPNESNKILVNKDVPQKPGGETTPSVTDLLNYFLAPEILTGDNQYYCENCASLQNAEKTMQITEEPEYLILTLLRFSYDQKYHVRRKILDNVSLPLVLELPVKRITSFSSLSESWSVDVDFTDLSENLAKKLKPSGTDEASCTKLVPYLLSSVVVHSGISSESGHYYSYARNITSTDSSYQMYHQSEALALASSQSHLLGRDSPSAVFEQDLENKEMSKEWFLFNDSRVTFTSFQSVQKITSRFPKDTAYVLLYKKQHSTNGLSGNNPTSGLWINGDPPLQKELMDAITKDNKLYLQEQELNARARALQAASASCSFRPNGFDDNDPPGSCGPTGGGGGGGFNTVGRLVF
Summary of the method: as §1

[4] = target: T3, USP39 (UniProt Q53GS9)
T3 sequence (whole entry): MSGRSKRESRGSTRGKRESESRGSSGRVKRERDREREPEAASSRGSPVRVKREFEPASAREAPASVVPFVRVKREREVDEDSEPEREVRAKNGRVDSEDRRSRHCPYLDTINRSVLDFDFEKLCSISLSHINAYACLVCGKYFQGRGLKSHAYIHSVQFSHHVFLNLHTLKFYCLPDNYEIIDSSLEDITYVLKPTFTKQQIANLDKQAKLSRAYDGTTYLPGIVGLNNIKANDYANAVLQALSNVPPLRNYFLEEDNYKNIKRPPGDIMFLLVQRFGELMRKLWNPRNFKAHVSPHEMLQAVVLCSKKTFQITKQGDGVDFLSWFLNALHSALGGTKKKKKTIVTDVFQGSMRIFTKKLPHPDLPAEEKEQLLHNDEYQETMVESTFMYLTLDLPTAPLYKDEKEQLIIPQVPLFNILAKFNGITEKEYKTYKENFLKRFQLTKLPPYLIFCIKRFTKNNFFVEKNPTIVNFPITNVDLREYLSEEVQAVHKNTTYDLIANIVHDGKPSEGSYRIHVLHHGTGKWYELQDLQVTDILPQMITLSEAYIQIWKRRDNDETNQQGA
Summary of the method: as §1

[5] = target: T4, USP4 (UniProt Q13107)
T4 sequence (whole entry): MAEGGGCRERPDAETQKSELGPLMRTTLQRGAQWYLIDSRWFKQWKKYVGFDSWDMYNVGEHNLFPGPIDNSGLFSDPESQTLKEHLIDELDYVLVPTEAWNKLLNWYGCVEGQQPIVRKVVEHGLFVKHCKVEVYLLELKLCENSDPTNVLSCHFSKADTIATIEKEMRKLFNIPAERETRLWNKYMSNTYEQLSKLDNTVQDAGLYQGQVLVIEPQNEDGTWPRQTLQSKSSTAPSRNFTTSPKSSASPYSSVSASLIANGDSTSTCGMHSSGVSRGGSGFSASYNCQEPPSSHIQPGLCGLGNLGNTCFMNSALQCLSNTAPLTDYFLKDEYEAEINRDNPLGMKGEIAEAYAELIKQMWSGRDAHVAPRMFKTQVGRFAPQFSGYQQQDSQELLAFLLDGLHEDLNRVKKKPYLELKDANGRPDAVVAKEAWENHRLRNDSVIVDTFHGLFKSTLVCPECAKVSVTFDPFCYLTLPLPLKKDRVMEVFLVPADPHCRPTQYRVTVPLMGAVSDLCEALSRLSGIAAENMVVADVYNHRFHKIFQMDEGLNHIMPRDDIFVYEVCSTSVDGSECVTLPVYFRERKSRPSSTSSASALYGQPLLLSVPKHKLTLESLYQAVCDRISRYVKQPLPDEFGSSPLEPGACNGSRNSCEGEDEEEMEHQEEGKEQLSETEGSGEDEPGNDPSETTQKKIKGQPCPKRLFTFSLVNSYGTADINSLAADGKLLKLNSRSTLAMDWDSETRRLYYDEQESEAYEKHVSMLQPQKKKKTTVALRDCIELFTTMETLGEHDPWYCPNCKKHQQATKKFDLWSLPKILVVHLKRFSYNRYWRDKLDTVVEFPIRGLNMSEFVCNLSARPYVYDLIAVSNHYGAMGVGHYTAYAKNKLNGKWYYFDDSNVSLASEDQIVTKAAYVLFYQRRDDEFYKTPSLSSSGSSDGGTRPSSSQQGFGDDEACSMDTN
Summary of the method: as §1

Measured: log2 ratio of Biotin-Ahx-Ub-VS probe labelling

CNC(=O)C1CCN(C(=O)CCl)CC1
inactive: [1] -0.0658 | [2] -0.083 | [3] 0.119 | [4] 0.229 | [5] -0.146
